Laboratory results taken from ChEMBL document CHEMBL1157539, “Thousands of chemical starting points for antimalarial lead identification” (Nature, 2010).

Tested on: Plasmodium falciparum
Experiment: GSK_TCMDC: Inhibition of Plasmodium falciparum Dd2 in whole red blood cells, using parasite LDH activity as an index of growth. Test compounds present at 2uM
Type: functional

**Q.** For `O=C(/C=C/c1ccc(Cl)c(Cl)c1)NCCCCCN1CCC(n2c(=O)[nH]c3ccccc32)CC1`, which Inhibition is on record?
**A.** 0%

**Q.** `Cc1nc(N)nc(N)c1-c1ccc(Br)c([N+](=O)[O-])c1` was tested. Which Inhibition did it give?
**A.** 2%

**Q.** Which Inhibition does the source give for `Cc1nc2nc(N)nc(N)c2c(C)c1Cc1ccc(C#N)cc1.Cl` here?
**A.** 4%

**Q.** With `COc1ccc(NC(=O)Nc2cc(C)nc3cccnc23)cc1Cn1ccnc1` as the compound, how does the Inhibition read?
**A.** 41%

**Q.** Which Inhibition does the source give for `CCCCCC(C)C(C)c1cc(OC(N)=O)c2c(c1)OC(C)(C)C=C2c1ccncc1` (stereo not drawn) here?
**A.** 0%

**Q.** `O=C(Nc1cccc(-c2ccc(-c3nc4cc(C(F)(F)F)ccc4[nH]3)cc2)c1)Nc1ccc(F)c(F)c1F` was tested. Which Inhibition did it give?
**A.** 99%

**Q.** With `COc1ccc(C(=O)N2CCC(CN3CCOC(c4ccccc4)(c4ccccc4)C3)CC2)cc1` as the compound, how does the Inhibition read?
**A.** 96%

**Q.** Which Inhibition does the source give for `CN1CCC(NCc2ccc(S(=O)(=O)Nc3ccc(Oc4cccc(Cl)c4)cc3)cc2)CC1.O=C(O)C(F)(F)F` here?
**A.** 5%

**Q.** Which Inhibition does the source give for `CC(C)(C)c1ccc(CN2CCC(CNC(=O)c3cc(-c4ccccc4Cl)cs3)C2)cc1.O=C(O)C(F)(F)F` (stereo not drawn) here?
**A.** 56%

**Q.** For `O=C(O)C(F)(F)F.O=S(=O)(NCCN1CCCC1)c1cccc(-c2cccc(CNCc3ccc(F)cc3)c2)c1`, which Inhibition is on record?
**A.** 73%

**Q.** With `CCCc1cc(NCC)nc(Nc2ccc(F)cc2)n1` as the compound, how does the Inhibition read?
**A.** 36%

**Q.** Which Inhibition does the source give for `CCOC(=O)c1cn(CC)c2cc(F)c(OC3CC4CCC3(C)C4(C)C)cc2c1=O` (stereo not drawn) here?
**A.** 70%

**Q.** How did the Inhibition turn out when `CCCS(=O)(=O)N1CCC(CO)(Cc2ccccc2C(F)(F)F)CC1` was run?
**A.** 57%

**Q.** `O=C(NC1CCCC1)c1ccc(N2CCC(NCc3cc4cc(Cl)ccc4[nH]3)CC2)cc1` was tested. Which Inhibition did it give?
**A.** 0%

**Q.** How did the Inhibition turn out when `COCCN(CCOC)c1ncc(-c2ccsc2)c(-c2nc(C)c(C)s2)n1` was run?
**A.** 63%

**Q.** How did the Inhibition turn out when `COc1cc(Cc2cnc(N)nc2N)cc(OCCCCC2SC(=O)NC2=O)c1OC` (stereo not drawn) was run?
**A.** 0%

**Q.** For `CCN1CCC(N(Cc2ccc(-c3ccc(C(F)(F)F)cc3)cc2)C(=O)Cn2c(SCc3ccc(F)cc3)nc(=O)c3c2CCC3)CC1.O=C(O)C(O)C(O)C(=O)O`, which Inhibition is on record?
**A.** 96%

**Q.** `Cl.Cn1c(/C=C/C(=O)NC2CCC(CCN3CCc4ccc(C#N)cc4CC3)CC2)cc2ccccc21` (stereo not drawn) was tested. Which Inhibition did it give?
**A.** 29%

**Q.** Which Inhibition does the source give for `NC1CCCN(Cc2cccc(-c3ccc(-c4nc5ccccc5[nH]4)s3)c2)C1.O=C(O)C(F)(F)F` (stereo not drawn) here?
**A.** 88%

**Q.** With `COc1ccc(-c2onc(C(F)(F)F)c2-c2cc3ccccc3o2)c(O)c1` as the compound, how does the Inhibition read?
**A.** 15%

**Q.** With `CCN(CC)CCCN1CCN(C(=O)c2cccc(-c3noc(C(F)(F)F)n3)c2)CC1` as the compound, how does the Inhibition read?
**A.** 74%

**Q.** How did the Inhibition turn out when `Cc1ccc(Oc2c(-c3ccccc3CN3CCCC3CN(C)C)cnn(C)c2=O)cn1.O=C(O)C(F)(F)F` (stereo not drawn) was run?
**A.** 9%

**Q.** With `CC(C)(NCc1ccc(OC(F)(F)F)cc1)c1nc(-c2ccc(Cl)c(O)c2)c(-c2ccncc2)[nH]1.Cl` as the compound, how does the Inhibition read?
**A.** 32%

**Q.** Which Inhibition does the source give for `Cc1ccc(-n2c(Cc3cccc4ccccc34)nnc2SCCC#N)c(C)c1` here?
**A.** 98%

**Q.** For `Fc1ccccc1CNc1ncc(-c2ccsc2)c(-c2nccs2)n1`, which Inhibition is on record?
**A.** 71%

**Q.** How did the Inhibition turn out when `COc1ccc2ncc(Cl)c([C@H](O)CN3CCC(NCc4cc5c(cn4)OCCO5)CC3)c2c1.Cl` was run?
**A.** 100%

**Q.** For `Cl.Cn1c2ccccc2c2c3ccccc3c(CNC(CO)(CO)CO)cc21`, which Inhibition is on record?
**A.** 78%

**Q.** For `Clc1cc(Nc2ncnc3cc(C#C[C@H]4CCCN4)sc23)cc2nc(Cc3ccccc3)[nH]c12.O=C(O)C(F)(F)F`, which Inhibition is on record?
**A.** 57%

**Q.** For `COc1cccc(C(O)CNc2ccnc(Nc3ccc(Cl)cc3)n2)c1` (stereo not drawn), which Inhibition is on record?
**A.** 46%

**Q.** How did the Inhibition turn out when `CN(C)c1ccc(C(c2ccc(N(C)C)cc2)c2cc([N+](=O)[O-])ccc2Cl)cc1` was run?
**A.** 67%

**Q.** For `CNCc1ccc(-c2ccc3ccnc(N)c3c2)cc1`, which Inhibition is on record?
**A.** 98%

**Q.** How did the Inhibition turn out when `O=C(O)C(F)(F)F.OC1CCCN(Cc2cccc(-c3ccc(-c4nc5cc(F)ccc5[nH]4)cc3)c2)C1` (stereo not drawn) was run?
**A.** 42%

**Q.** Which Inhibition does the source give for `Cc1cccc2nc(-c3cccc(-c4cccc(CN5CCCC5CN)c4)c3)[nH]c12.O=C(O)C(F)(F)F` (stereo not drawn) here?
**A.** 72%

**Q.** Which Inhibition does the source give for `CC(CN1CCN(C)CC1)C(=O)Nc1cccc(-c2cccc(-c3nc4ccccc4[nH]3)c2)c1` (stereo not drawn) here?
**A.** 19%

**Q.** Which Inhibition does the source give for `CCNc1cc(C(=O)N[C@@H](Cc2ccccc2)[C@H](O)CNCc2cc(C#N)ccc2OC)cc(N2CCCC2=O)c1.O=C(O)C(F)(F)F` here?
**A.** 51%

**Q.** How did the Inhibition turn out when `CC(C)(C)c1ccc2nccc(Nc3cccc(O)c3)c2c1` was run?
**A.** 100%

**Q.** For `CNC(=O)c1cnc(Nc2ccc(N3CCN(C)CC3)cc2)nc1Nc1cccc([N+](=O)[O-])c1.O=C(O)C(F)(F)F`, which Inhibition is on record?
**A.** 100%

**Q.** How did the Inhibition turn out when `COc1ccccc1NC(=O)OC(COc1ccc(N)cc1)CN1CC=C(c2ccccc2)CC1.O=C(O)C(F)(F)F` (stereo not drawn) was run?
**A.** 81%

**Q.** `Cc1csc2nc(-c3ccccn3)nc(Nc3ccc4ncsc4c3)c12.Cl` was tested. Which Inhibition did it give?
**A.** 91%

Tested on: HepG2
Experiment: GSK_TCMDC: Percent inhibition of human HepG2 cell line. Test compounds present at 10uM.
Type: functional

**Q.** `O=C(/C=C/c1ccc(Cl)c(Cl)c1)NCCCCCN1CCC(n2c(=O)[nH]c3ccccc32)CC1` was tested. Which Inhibition did it give?
**A.** 38%

**Q.** With `Cc1nc(N)nc(N)c1-c1ccc(Br)c([N+](=O)[O-])c1` as the compound, how does the Inhibition read?
**A.** 64%

**Q.** `Cc1nc2nc(N)nc(N)c2c(C)c1Cc1ccc(C#N)cc1.Cl` was tested. Which Inhibition did it give?
**A.** 69%

**Q.** How did the Inhibition turn out when `COc1ccc(NC(=O)Nc2cc(C)nc3cccnc23)cc1Cn1ccnc1` was run?
**A.** 12%

**Q.** Which Inhibition does the source give for `CCCCCC(C)C(C)c1cc(OC(N)=O)c2c(c1)OC(C)(C)C=C2c1ccncc1` (stereo not drawn) here?
**A.** 81%

**Q.** `O=C(Nc1cccc(-c2ccc(-c3nc4cc(C(F)(F)F)ccc4[nH]3)cc2)c1)Nc1ccc(F)c(F)c1F` was tested. Which Inhibition did it give?
**A.** 45%

**Q.** With `COc1ccc(C(=O)N2CCC(CN3CCOC(c4ccccc4)(c4ccccc4)C3)CC2)cc1` as the compound, how does the Inhibition read?
**A.** 19%

**Q.** Which Inhibition does the source give for `CN1CCC(NCc2ccc(S(=O)(=O)Nc3ccc(Oc4cccc(Cl)c4)cc3)cc2)CC1.O=C(O)C(F)(F)F` here?
**A.** 47%

**Q.** For `CC(C)(C)c1ccc(CN2CCC(CNC(=O)c3cc(-c4ccccc4Cl)cs3)C2)cc1.O=C(O)C(F)(F)F` (stereo not drawn), which Inhibition is on record?
**A.** 33%

**Q.** How did the Inhibition turn out when `O=C(O)C(F)(F)F.O=S(=O)(NCCN1CCCC1)c1cccc(-c2cccc(CNCc3ccc(F)cc3)c2)c1` was run?
**A.** 41%

**Q.** How did the Inhibition turn out when `CCCc1cc(NCC)nc(Nc2ccc(F)cc2)n1` was run?
**A.** 16%

**Q.** With `CCOC(=O)c1cn(CC)c2cc(F)c(OC3CC4CCC3(C)C4(C)C)cc2c1=O` (stereo not drawn) as the compound, how does the Inhibition read?
**A.** 0%

**Q.** Which Inhibition does the source give for `CCCS(=O)(=O)N1CCC(CO)(Cc2ccccc2C(F)(F)F)CC1` here?
**A.** 0%

**Q.** `O=C(NC1CCCC1)c1ccc(N2CCC(NCc3cc4cc(Cl)ccc4[nH]3)CC2)cc1` was tested. Which Inhibition did it give?
**A.** 21%

**Q.** For `COCCN(CCOC)c1ncc(-c2ccsc2)c(-c2nc(C)c(C)s2)n1`, which Inhibition is on record?
**A.** 1%

**Q.** With `COc1cc(Cc2cnc(N)nc2N)cc(OCCCCC2SC(=O)NC2=O)c1OC` (stereo not drawn) as the compound, how does the Inhibition read?
**A.** 0%

**Q.** `CCN1CCC(N(Cc2ccc(-c3ccc(C(F)(F)F)cc3)cc2)C(=O)Cn2c(SCc3ccc(F)cc3)nc(=O)c3c2CCC3)CC1.O=C(O)C(O)C(O)C(=O)O` was tested. Which Inhibition did it give?
**A.** 46%

**Q.** With `Cl.Cn1c(/C=C/C(=O)NC2CCC(CCN3CCc4ccc(C#N)cc4CC3)CC2)cc2ccccc21` (stereo not drawn) as the compound, how does the Inhibition read?
**A.** 15%

**Q.** For `NC1CCCN(Cc2cccc(-c3ccc(-c4nc5ccccc5[nH]4)s3)c2)C1.O=C(O)C(F)(F)F` (stereo not drawn), which Inhibition is on record?
**A.** 21%

**Q.** With `COc1ccc(-c2onc(C(F)(F)F)c2-c2cc3ccccc3o2)c(O)c1` as the compound, how does the Inhibition read?
**A.** 6%

**Q.** `CCN(CC)CCCN1CCN(C(=O)c2cccc(-c3noc(C(F)(F)F)n3)c2)CC1` was tested. Which Inhibition did it give?
**A.** 0%

**Q.** For `Cc1ccc(Oc2c(-c3ccccc3CN3CCCC3CN(C)C)cnn(C)c2=O)cn1.O=C(O)C(F)(F)F` (stereo not drawn), which Inhibition is on record?
**A.** 0%

**Q.** With `CC(C)(NCc1ccc(OC(F)(F)F)cc1)c1nc(-c2ccc(Cl)c(O)c2)c(-c2ccncc2)[nH]1.Cl` as the compound, how does the Inhibition read?
**A.** 65%

**Q.** How did the Inhibition turn out when `Cc1ccc(-n2c(Cc3cccc4ccccc34)nnc2SCCC#N)c(C)c1` was run?
**A.** 0%

**Q.** With `Fc1ccccc1CNc1ncc(-c2ccsc2)c(-c2nccs2)n1` as the compound, how does the Inhibition read?
**A.** 11%

**Q.** For `COc1ccc2ncc(Cl)c([C@H](O)CN3CCC(NCc4cc5c(cn4)OCCO5)CC3)c2c1.Cl`, which Inhibition is on record?
**A.** 10%

**Q.** How did the Inhibition turn out when `Cl.Cn1c2ccccc2c2c3ccccc3c(CNC(CO)(CO)CO)cc21` was run?
**A.** 67%

**Q.** `Clc1cc(Nc2ncnc3cc(C#C[C@H]4CCCN4)sc23)cc2nc(Cc3ccccc3)[nH]c12.O=C(O)C(F)(F)F` was tested. Which Inhibition did it give?
**A.** 29%

**Q.** Which Inhibition does the source give for `COc1cccc(C(O)CNc2ccnc(Nc3ccc(Cl)cc3)n2)c1` (stereo not drawn) here?
**A.** 31%

**Q.** With `CN(C)c1ccc(C(c2ccc(N(C)C)cc2)c2cc([N+](=O)[O-])ccc2Cl)cc1` as the compound, how does the Inhibition read?
**A.** 0%

**Q.** `CNCc1ccc(-c2ccc3ccnc(N)c3c2)cc1` was tested. Which Inhibition did it give?
**A.** 46%

**Q.** How did the Inhibition turn out when `O=C(O)C(F)(F)F.OC1CCCN(Cc2cccc(-c3ccc(-c4nc5cc(F)ccc5[nH]4)cc3)c2)C1` (stereo not drawn) was run?
**A.** 16%

**Q.** `Cc1cccc2nc(-c3cccc(-c4cccc(CN5CCCC5CN)c4)c3)[nH]c12.O=C(O)C(F)(F)F` (stereo not drawn) was tested. Which Inhibition did it give?
**A.** 15%

**Q.** How did the Inhibition turn out when `CC(CN1CCN(C)CC1)C(=O)Nc1cccc(-c2cccc(-c3nc4ccccc4[nH]3)c2)c1` (stereo not drawn) was run?
**A.** 23%

**Q.** With `CCNc1cc(C(=O)N[C@@H](Cc2ccccc2)[C@H](O)CNCc2cc(C#N)ccc2OC)cc(N2CCCC2=O)c1.O=C(O)C(F)(F)F` as the compound, how does the Inhibition read?
**A.** 0%

**Q.** `CC(C)(C)c1ccc2nccc(Nc3cccc(O)c3)c2c1` was tested. Which Inhibition did it give?
**A.** 8%

**Q.** For `CNC(=O)c1cnc(Nc2ccc(N3CCN(C)CC3)cc2)nc1Nc1cccc([N+](=O)[O-])c1.O=C(O)C(F)(F)F`, which Inhibition is on record?
**A.** 31%

**Q.** For `COc1ccccc1NC(=O)OC(COc1ccc(N)cc1)CN1CC=C(c2ccccc2)CC1.O=C(O)C(F)(F)F` (stereo not drawn), which Inhibition is on record?
**A.** 16%

**Q.** For `Cc1csc2nc(-c3ccccn3)nc(Nc3ccc4ncsc4c3)c12.Cl`, which Inhibition is on record?
**A.** 0%
